Sampled rows, rich in hits. Any-hit rate of the full collection: about 2.7%.
GLP1R inv ag = acts as inverse agonist at human GLP-1 receptor; AID 624417; Potency, µM (titrated, usually from 38.3 µM), for the others: at the top dose activity change, negative = inhibition, hits mostly inhibitors; HEK293 GLP-1R CRE-luciferase, luminescence, 24 h; GLP-1R form is constitutively active; P43220; actives 1.6% (n = 410,000); also: % is scaled to controls: 0 for no effect and ±100 for the full control effect; nearly all actives have a fitted effect of over 55% in size
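Constitutively active GLP-1R drives a cAMP-responsive luciferase in stably transfected HEK293 cells; test compounds are added after overnight (12 h) attachment and left 24 hr, and signal loss in luminescence marks inhibition.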
IDH1 R132H inh = blocks human mutant IDH1 R132H enzyme. O75874. IDH1-R132H enzyme, NADPH consumption, diaphorase/resazurin fluorescence. Potency, µM (highest dose often 76.6 µM), without a hit: top-dose activity change, negative = inhibition, most hits filed as inhibitors. actives 0.093% (n = 390,000). AID 602179; also: % is scaled to controls: 0 for no effect and ±100 for the full control effect; nearly all actives have a fitted effect of over 65% in size
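IDH1-R132H (0.5 ug/mL) preincubated 30 min with compound, then NADPH (0.016 mM) and alpha-KG (2 mM) added; 80 min at RT, pH 7.5. Remaining NADPH coupled via diaphorase/resazurin to fluorescence (540/590 nm); concentration-response curves normalized to no-enzyme control.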
rTrxR1 inhibitor = rat TrxR1 inhibition; recombinant rTrxR1, NADPH fluorescence consumption, selenite substrate; actives 1% (n = 390,000); Potency, µM (titrated, usually from 114 µM), for the others: at the highest dose activity change, negative = inhibition, usual class: inhibitors; O89049; AID 588453; also: % is scaled to controls: 0 for no effect and ±100 for the full control effect; nearly all actives have a fitted effect of over 65% in size
Target sequence (O89049 whole entry, looked up): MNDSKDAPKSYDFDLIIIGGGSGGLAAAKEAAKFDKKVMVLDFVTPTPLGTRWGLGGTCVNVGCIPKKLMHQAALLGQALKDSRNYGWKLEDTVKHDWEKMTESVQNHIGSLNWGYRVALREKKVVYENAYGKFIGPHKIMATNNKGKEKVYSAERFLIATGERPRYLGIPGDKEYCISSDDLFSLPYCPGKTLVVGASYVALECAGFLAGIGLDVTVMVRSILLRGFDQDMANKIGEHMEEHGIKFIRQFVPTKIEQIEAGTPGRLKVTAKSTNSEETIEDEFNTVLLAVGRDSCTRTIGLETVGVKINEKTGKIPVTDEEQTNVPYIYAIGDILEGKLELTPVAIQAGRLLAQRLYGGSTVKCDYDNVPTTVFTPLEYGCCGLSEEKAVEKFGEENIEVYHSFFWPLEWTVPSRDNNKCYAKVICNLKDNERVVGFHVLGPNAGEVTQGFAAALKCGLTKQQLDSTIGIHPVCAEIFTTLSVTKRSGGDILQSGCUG
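Rat TrxR1 (90 nM in the dispensed reagent) was pre-reduced with 400 uM NADPH for 5 min at room temperature, then incubated with compound for 15 min. After 400 uM selenite was added, NADPH fluorescence (Ex 340/Em 450 nm) was followed for 8 min.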
TrxR1 substrate = rat thioredoxin reductase 1 substrate activity | actives 0.01% (n = 390,000) | Potency, µM (titrated, usually from 114 µM), for inactives: at the top dose activity change, negative = substrate turnover | O89049 | purified TrxR1 substrate turnover, NADPH consumption readout; also: % is scaled to controls: 0 for no effect and ±100 for the full control effect; nearly all actives have a fitted effect of over 50% in size
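Rat TrxR1, dispensed at 90 nM, was prereduced with 400 uM NADPH (final) for 5 min at ~22 deg C, then incubated with compound 15 min before 400 uM selenite. A first-read NADPH fluorescence drop versus no-compound background flagged substrates.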
GLP1R cytotox = cytotoxicity counter-screen for GLP-1 receptor inverse agonists; HEK293 cAMP-luciferase reporter cells, luminescence, 24 h; Potency, µM (titrated, usually from 38.3 µM), for the others: at the highest dose activity change, negative = inhibition, hits mostly inhibitors; actives 0.13% (n = 410,000);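 also: loss of luciferase light is scored as toxicity; % is scaled to controls: 0 for no effect and ±100 for the full control effect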
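Quantitative HTS format, 1536 wells, 200 cells/uL seeded. Compounds: 23 nL, 24 h, 37 °C. Detection: luciferase reagent, luminescence at 12 min RT; decreased signal taken as cytotoxic.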
GLP-1R agonist = activates the human GLP-1 receptor. Potency, µM (series often up to 45.6 µM), for inactives: at the highest dose activation, usual class: activators. AID 624172. HEK293 GLP-1R CRE-luciferase, luminescence, 4-6 h; cells express a hypersensitive GLP-1R form. actives 0.007% (n = 380,000); also: % of control where 0% means no effect
An asterisk follows results filed as active; u = inconclusive; x = no result given; [ ] = remark or other dose. Calls follow the shape of the dose curve; as a rule, active = well fitted curve in the direction sought with a large enough effect; inconclusive = small, poorly fitted or top-dose-only effect, or another doubt; inactive = no such curve, though single readings can be large; an effect the other way counts as inactive or inconclusive. Potency is read from the fitted curve at half-maximal effect.

SMILES	GLP1R inv ag	IDH1 R132H inh	rTrxR1 inhibitor	TrxR1 substrate	GLP1R cytotox	GLP-1R agonist
COc1cc(-c2cc(C(=O)Nc3ccc(S(=O)(=O)Nc4ncccn4)cc3)c3ccccc3n2)cc(OC)c1OC	10%	u	-5%	-13%	-10%	4%
COc1ccc(C(=O)Cn2c(C)nc([N+](=O)[O-])c2Br)cc1	u	9%	18µM*	14%[57.1 µM]	-72%	12%
Cc1ccc(NC(=O)CCCN2C(=O)/C(=C/C=C/c3ccccc3)SC2=S)cc1	5%	6%	u	-16%	-6%	-5%
COc1cccc(C2NC(c3cccc(OC)c3O)C(C)C(=O)C2C)c1O (configuration not stated)	0%	2%	4%	-7%	-29%	1%
O=C(CN1CCCC1)Nc1ccc(Oc2ccc(NC(=O)CN3CCCC3)cc2)cc1	1.8µM*	4%	15%[57.1 µM]	24%[57.1 µM]	u	6%
Cc1ccc(S(=O)(=O)c2nc(-c3ccccc3)oc2N2CCCC2)cc1	3%	-8%	6.3µM*	9%	-9%	-6%
CCOC(=O)c1ccccc1NC1c2ccccc2C(=O)N1c1cc(C)ccn1 (configuration not stated)	13µM*	8%	101%	36%	15%	3%
CSc1nc2sc3c(c2c(=O)n1-c1ccccc1C)CCCC3	4.5µM*	6%	-15%[57.1 µM]	-11%[57.1 µM]	0%	x
O=S(=O)(c1ccccc1)N(Cc1nc(-c2ccccc2)no1)C1CCCCC1	6.3µM*	6%	32%[57.1 µM]	14%[57.1 µM]	5%	7%
COc1ccc(CCNc2ncnc3c2c(-c2ccccc2)cn3-c2cccc(Cl)c2)cc1OC	10µM*	14%	7%[57.1 µM]	2%[57.1 µM]	-7%	x
C=CCN1CCN(C(c2ccccc2)c2nnnn2CCC(C)C)CC1 (configuration not stated)	-18%	3%	28µM*	6%[57.1 µM]	2%	12%
CC(C)(C)n1ncc2c(=O)n(Cc3ccccc3CS(=O)(=O)c3ccccc3)cnc21	x	x	7%	-7%	x	x
Cc1ccc(NS(=O)(=O)c2ccc(NC(=O)CN(c3cc([N+](=O)[O-])ccc3C)S(C)(=O)=O)cc2)c(C)c1	2.2µM*	-3%	-1%	-7%	u	-8%
CC1=NN(Cc2ccccc2)C(=O)C1C(c1ccccc1)C(C#N)C#N (configuration not stated)	0%	1%	u	0%	0%	4%
Cc1ccc(NS(=O)(=O)c2ccc3c(c2)CCCN3C(=O)C2CCC2)c(C)c1	u	5%	24%[57.1 µM]	7%[57.1 µM]	0%	x
Fc1ccc2c(c1)Sc1ccc(Cl)cc1CC2N1CCN(CCC2OCCO2)CC1 (configuration not stated)	3.5µM*	-4%	-6%	2%	u	17%
CCCCc1ccc(NC(=O)c2ccc(=O)n(Cc3cccc(C)c3)c2)cc1	7.1µM*	0%	40%[57.1 µM]	4%[57.1 µM]	-22%	-5%
Cc1ccc(S(=O)(=O)N(C)C)cc1NC(=S)NC12CC3CC(CC(C3)C1)C2	u	9%	4%	1%	-11%	2%
COc1cccc(CNC(=O)C2CCC(CNS(=O)(=O)c3ccc(Br)s3)CC2)c1 (configuration not stated)	-17%	-3%	3%	-7%	2%	x
CC(=O)N1CCCN(Cc2cn(-c3ccc(C)cc3)nc2-c2cccc(C)c2)CC1	10µM*	13%	33%	-2%	-15%	24%
Cc1ccc(Nc2ncc(C(=O)N3CCN(c4ccc(F)cc4)CC3)c3ccccc23)cc1Cl	2.8µM*	11%	33%	39%	6%	-2%
COc1cc(Nc2ccc(S(N)(=O)=O)cc2)c([N+](=O)[O-])nc1[N+](=O)[O-]	13%	17%	3.2µM*	-11%	-7%	4%
Cn1cc(S(=O)(=O)N2CCCCCC2)cc1C(=O)N1CCN(c2ccccc2F)CC1	8%	9%	16%[57.1 µM]	-2%[57.1 µM]	2%	0%
CC(C)N1C/C(=C/c2cccnc2)C(=O)/C(=C/c2cccnc2)C1	109%	1%	u	3%	u	-4%
CC(C)NC(=S)NC(=O)c1ccc(-c2ccccc2)cc1	10µM*	1%	u	-7%	u	-4%
SMILES	GLP1R inv ag	IDH1 R132H inh	rTrxR1 inhibitor	TrxR1 substrate	GLP1R cytotox	GLP-1R agonist
CCOC(=O)CCCC(=O)N1CCN(/[N+]([O-])=N/Oc2ccc([N+](=O)[O-])cc2[N+](=O)[O-])CC1	x	x	16µM*	-6%	x	x
COc1ccccc1NC(=O)N(Cc1ccco1)Cc1cc2c(C)ccc(C)c2[nH]c1=O	-26%	10%	-7%	-3%	5%	-11%
Cc1[nH]c2ccccc2c1/C=N/NC(=O)c1cccc(S(=O)(=O)Nc2cccc(C(F)(F)F)c2)c1	13µM*	23%	4%	-7%	u	0%
CCOC(=O)c1c(NC(=O)COc2ccc(C)cc2C(C)(C)C)sc2c1CCC(C)C2 (configuration not stated)	18%	0%	17%	-3%	-4%	x
Cc1ccc(S(=O)(=O)N(Cc2nc(-c3cccc(C)c3)no2)C2CCCCC2)cc1	10µM*	-5%	28%	1%	38%	x
Cc1[nH]c2ccccc2c1C(=O)CN1C(=O)NC(C)(c2ccc(Cl)cc2Cl)C1=O (configuration not stated)	13µM*	5%	3%[57.1 µM]	-22%[57.1 µM]	u	17%
O=C1CCCN1CCC1CCN(C2CC(=O)N(Cc3ccc(N4CCCC4=O)cc3)C2=O)CC1 (configuration not stated)	-16%	0%	-8%	-8%	-14%	-5%
Cc1ccc(CNC(=O)c2ccc(Cn3nc(C)c(Cl)c3C)o2)cc1	u	6%	40µM*	6%	-14%	-1%
Cc1ccccc1Cn1c(CN2CCC(C(=O)NCCN(C)C)CC2)cc2ccccc21	-9%	2%	14%[57.1 µM]	7%[57.1 µM]	1%	x
NC(=O)CSc1nnc(-c2cccs2)n1Cc1ccco1	-5%	7%	u	8%	2%	3%
COc1ccc(S(=O)(=O)N(Cc2nc(-c3cccc(C)c3)no2)C2CCCCC2)cc1	u	0%	60%	67%	3%	x
O=C(c1cc(-c2ccc(Br)cc2)nc2ccccc12)N1CCC1	u	4%	-21%	-6%	2%	1%
COc1ccc(CNC(=S)NCc2ccc(OC)cc2)cc1	-6%	0%	5%	4%	-11%	-4%
CC(=O)Nc1ccc(/C=C/c2nc3ccccc3s2)cc1	x	x	7%	-5%	x	x
O=C(NC(=S)N1CCCCCC1)c1ccccc1Cl	u	15%	11%[57.1 µM]	-5%	5µM*	0%
Cc1ccc(Cl)cc1NC(=O)c1ccc2nc(CCc3ccccc3)oc2c1	-5%	-9%	25%[57.1 µM]	0%[57.1 µM]	3%	x
